# According to publication PMC7862700, “An all-to-all approach to the identification of sequence-specific readers for epigenetic DNA modifications on cytosine”:
# How the values were obtained:
# Experiment in all cases: DAPPL (digital affinity profiling via proximity ligation, sequencing); 10 mM Tris-HCl pH 7.5, 50 mM NaCl, 1 mM DTT, 4% glycerol, room temperature, 30 min; GST-TFs on glutathione beads, 16-mer random dsDNA library, 0.1% formaldehyde crosslink after washing; high values mean tight binding
# [1] = molecular target: T1, FLI1 (Homo sapiens, UniProt Q01543 1-452); conditions: protein: recombinant; tags: N-terminal GST; dsDNA, one strand shown
# T1 sequence: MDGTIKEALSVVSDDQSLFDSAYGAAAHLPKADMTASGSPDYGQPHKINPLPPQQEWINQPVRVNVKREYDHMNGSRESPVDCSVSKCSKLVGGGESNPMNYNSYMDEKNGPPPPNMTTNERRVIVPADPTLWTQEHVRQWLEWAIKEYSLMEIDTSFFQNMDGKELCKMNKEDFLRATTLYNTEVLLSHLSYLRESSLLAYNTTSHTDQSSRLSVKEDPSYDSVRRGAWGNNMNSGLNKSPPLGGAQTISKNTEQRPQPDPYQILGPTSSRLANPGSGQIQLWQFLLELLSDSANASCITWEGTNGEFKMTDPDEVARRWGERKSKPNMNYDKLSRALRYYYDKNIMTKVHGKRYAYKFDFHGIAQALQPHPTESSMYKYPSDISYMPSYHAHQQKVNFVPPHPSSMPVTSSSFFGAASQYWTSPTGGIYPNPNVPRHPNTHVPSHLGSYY
# Method in brief: (§1)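 Each value of binding signal is a hexamer's read frequency for a factor divided by the same hexamer's frequency in the tag-only sample. Barcoded, bead-captured GST fusions of human transcription factors made in yeast were pooled with that sample and incubated with 200 nmole of a random double-stranded 16-mer DNA library in Tris/NaCl/DTT/glycerol buffer at room temperature for 30 min. Washing, 0.1% formaldehyde crosslinking, proximity ligation, PCR and Illumina NextSeq500 sequencing followed.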
# [2] = molecular target: T2, ELK1 (Homo sapiens, UniProt P19419 1-428); conditions: protein: recombinant; tags: N-terminal GST; dsDNA, one strand shown
# T2 sequence: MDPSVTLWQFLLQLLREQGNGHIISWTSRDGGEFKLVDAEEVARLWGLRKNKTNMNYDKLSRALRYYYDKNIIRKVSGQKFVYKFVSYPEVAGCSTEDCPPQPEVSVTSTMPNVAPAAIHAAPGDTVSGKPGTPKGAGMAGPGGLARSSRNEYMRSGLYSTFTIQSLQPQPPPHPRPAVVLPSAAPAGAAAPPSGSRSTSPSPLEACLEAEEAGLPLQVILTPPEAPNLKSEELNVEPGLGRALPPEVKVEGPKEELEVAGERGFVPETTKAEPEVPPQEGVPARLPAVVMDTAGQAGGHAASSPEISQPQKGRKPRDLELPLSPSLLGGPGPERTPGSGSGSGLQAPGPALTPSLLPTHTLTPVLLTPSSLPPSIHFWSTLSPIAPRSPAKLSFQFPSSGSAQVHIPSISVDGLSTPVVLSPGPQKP
# Method in brief: as §1
# [3] = molecular target: T3, GABPA (Homo sapiens, UniProt Q06546 1-454); conditions: protein: recombinant; tags: N-terminal GST; dsDNA, one strand shown
# T3 sequence: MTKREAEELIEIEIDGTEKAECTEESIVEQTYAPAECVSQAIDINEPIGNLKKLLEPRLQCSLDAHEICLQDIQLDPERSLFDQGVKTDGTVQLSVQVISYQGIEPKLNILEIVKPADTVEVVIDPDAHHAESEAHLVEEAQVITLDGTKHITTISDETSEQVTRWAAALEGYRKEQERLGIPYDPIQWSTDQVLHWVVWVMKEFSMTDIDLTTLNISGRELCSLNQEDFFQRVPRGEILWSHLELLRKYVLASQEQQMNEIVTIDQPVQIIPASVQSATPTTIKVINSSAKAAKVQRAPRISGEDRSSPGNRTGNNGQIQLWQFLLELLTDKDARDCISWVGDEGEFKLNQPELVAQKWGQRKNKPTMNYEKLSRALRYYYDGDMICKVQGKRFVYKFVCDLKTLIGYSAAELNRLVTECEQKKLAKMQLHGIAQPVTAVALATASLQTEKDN
# Method in brief: as §1
# [4] = molecular target: T4, ERG (Homo sapiens, UniProt P11308 1-479); conditions: protein: recombinant; tags: N-terminal GST; dsDNA, one strand shown
# T4 sequence: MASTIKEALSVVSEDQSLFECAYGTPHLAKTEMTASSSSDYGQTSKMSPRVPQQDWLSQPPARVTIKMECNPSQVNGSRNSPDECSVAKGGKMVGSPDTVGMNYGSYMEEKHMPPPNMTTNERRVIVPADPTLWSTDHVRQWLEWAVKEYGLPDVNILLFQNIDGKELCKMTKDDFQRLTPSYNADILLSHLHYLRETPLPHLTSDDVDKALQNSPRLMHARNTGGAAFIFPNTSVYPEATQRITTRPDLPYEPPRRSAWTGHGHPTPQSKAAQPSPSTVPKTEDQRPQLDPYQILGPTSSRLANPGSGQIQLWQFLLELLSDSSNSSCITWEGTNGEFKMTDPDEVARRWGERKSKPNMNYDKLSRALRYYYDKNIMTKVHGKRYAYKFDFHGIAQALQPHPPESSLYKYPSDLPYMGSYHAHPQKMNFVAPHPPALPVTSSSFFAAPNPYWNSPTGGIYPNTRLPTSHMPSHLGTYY
# Method in brief: as §1
# [5] = molecular target: ELF1 (Homo sapiens, UniProt P32519 1-619); conditions: protein: recombinant; tags: N-terminal GST; dsDNA, one strand shown
# Method in brief: as §1
# [6] = molecular target: T5, EHF (Homo sapiens, UniProt Q9NZC4 1-300); conditions: protein: recombinant; tags: N-terminal GST; dsDNA, one strand shown
# T5 sequence: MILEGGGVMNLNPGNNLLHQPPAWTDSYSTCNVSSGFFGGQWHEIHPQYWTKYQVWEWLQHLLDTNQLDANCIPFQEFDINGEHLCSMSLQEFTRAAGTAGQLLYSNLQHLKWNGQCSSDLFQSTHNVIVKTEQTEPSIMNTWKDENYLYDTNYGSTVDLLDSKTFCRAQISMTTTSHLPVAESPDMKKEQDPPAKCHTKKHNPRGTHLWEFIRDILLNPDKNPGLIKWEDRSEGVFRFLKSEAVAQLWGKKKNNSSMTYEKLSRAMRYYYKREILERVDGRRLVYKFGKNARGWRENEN
# Method in brief: as §1
# [7] = molecular target: SPI1 (Homo sapiens, UniProt P17947 1-270); conditions: protein: recombinant; tags: N-terminal GST; dsDNA, one strand shown
# Method in brief: as §1
# [8] = molecular target: SPIB (Homo sapiens, UniProt Q01892 1-262); conditions: protein: recombinant; tags: N-terminal GST; dsDNA, one strand shown
# Method in brief: as §1
# [9] = molecular target: T6, ELK3 (Homo sapiens, UniProt P41970 1-407); conditions: protein: recombinant; tags: N-terminal GST; dsDNA, one strand shown
# T6 sequence: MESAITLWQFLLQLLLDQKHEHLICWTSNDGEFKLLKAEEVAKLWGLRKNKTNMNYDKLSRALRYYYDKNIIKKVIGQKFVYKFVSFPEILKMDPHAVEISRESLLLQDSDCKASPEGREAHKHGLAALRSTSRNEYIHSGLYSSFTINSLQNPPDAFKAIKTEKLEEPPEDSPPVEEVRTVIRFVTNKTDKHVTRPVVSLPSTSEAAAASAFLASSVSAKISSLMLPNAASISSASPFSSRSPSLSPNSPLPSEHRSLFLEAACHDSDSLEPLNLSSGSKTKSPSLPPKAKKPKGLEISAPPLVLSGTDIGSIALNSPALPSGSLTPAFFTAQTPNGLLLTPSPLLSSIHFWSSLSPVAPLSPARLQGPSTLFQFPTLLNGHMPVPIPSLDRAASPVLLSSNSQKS
# Method in brief: as §1
# [10] = molecular target: T7, FEV (Homo sapiens, UniProt Q99581 1-238); conditions: protein: recombinant; tags: N-terminal GST; dsDNA, one strand shown
# T7 sequence: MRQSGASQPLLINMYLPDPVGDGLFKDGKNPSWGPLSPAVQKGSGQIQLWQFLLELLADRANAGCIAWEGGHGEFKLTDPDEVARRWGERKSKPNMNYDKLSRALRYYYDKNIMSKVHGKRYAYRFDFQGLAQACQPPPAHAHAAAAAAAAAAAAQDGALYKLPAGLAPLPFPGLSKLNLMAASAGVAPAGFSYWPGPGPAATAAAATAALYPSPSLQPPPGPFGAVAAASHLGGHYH
# Method in brief: as §1
# [11] = molecular target: ETV5 (Homo sapiens, UniProt P41161 1-510); conditions: protein: recombinant; tags: N-terminal GST; dsDNA, one strand shown
# Method in brief: as §1
# [12] = molecular target: HSF1 (Homo sapiens, UniProt Q00613 1-529); conditions: protein: recombinant; tags: N-terminal GST; chain copies: 3; dsDNA, one strand shown
# Method in brief: as §1
# [13] = molecular target: T8, SPIC (Homo sapiens, UniProt Q8N5J4 1-248); conditions: protein: recombinant; tags: N-terminal GST; dsDNA, one strand shown
# T8 sequence: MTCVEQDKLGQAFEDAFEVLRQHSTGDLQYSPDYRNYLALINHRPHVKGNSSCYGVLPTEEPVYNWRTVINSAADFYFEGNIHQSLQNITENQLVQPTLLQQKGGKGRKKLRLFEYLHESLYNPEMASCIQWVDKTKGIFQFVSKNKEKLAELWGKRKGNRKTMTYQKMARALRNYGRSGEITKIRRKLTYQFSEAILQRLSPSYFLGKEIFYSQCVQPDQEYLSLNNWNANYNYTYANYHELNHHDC
# Method in brief: as §1
# [14] = molecular target: ELF4 (Homo sapiens, UniProt Q99607 1-663); conditions: protein: recombinant; tags: N-terminal GST; dsDNA, one strand shown
# Method in brief: as §1
# [15] = molecular target: T9, ELK4 (Homo sapiens, UniProt P28324-2 1-405); conditions: protein: recombinant; tags: N-terminal GST; dsDNA, one strand shown
# T9 sequence: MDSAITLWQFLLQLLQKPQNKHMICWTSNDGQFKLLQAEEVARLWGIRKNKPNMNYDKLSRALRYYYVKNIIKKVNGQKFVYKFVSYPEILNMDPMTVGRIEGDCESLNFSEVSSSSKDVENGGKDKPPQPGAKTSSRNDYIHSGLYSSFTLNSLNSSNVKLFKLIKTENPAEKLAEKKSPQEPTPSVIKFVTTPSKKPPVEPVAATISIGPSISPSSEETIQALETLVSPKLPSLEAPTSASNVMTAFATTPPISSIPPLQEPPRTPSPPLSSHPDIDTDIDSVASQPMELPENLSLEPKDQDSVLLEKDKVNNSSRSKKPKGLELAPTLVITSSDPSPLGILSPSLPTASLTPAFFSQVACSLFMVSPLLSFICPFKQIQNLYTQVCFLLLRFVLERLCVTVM
# Method in brief: as §1
# [16] = molecular target: T10, ETV2 (Homo sapiens, UniProt O00321 1-342); conditions: protein: recombinant; tags: N-terminal GST; dsDNA, one strand shown
# T10 sequence: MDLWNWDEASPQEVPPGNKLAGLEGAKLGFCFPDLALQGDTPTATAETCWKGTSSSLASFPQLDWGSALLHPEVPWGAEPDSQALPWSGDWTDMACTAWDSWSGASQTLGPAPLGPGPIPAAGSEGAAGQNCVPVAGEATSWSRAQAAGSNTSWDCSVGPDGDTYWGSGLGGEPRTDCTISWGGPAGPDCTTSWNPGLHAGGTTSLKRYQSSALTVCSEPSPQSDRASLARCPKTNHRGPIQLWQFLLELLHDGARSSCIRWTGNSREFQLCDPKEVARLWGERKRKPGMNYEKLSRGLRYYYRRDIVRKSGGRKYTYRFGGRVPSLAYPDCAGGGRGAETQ
# Method in brief: as §1
# [17] = molecular target: T11, ELF3 (Homo sapiens, UniProt P78545 1-371); conditions: protein: recombinant; tags: N-terminal GST; dsDNA, one strand shown
# T11 sequence: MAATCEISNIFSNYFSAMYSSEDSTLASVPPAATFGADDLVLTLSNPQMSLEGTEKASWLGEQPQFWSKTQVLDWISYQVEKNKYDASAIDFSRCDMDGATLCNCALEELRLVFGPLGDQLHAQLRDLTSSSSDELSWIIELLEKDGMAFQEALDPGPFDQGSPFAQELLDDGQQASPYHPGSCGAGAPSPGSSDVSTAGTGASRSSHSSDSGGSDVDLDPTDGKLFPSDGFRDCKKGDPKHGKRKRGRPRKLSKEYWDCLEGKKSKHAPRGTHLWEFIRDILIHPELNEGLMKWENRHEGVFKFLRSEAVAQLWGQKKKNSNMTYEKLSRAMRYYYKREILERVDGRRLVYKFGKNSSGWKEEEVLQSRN
# Method in brief: as §1
# [18] = molecular target: ETV1 (Homo sapiens, UniProt P50549 1-477); conditions: protein: recombinant; tags: N-terminal GST; dsDNA, one strand shown
# Method in brief: as §1
# Chain of ETV1 (P50549 whole entry): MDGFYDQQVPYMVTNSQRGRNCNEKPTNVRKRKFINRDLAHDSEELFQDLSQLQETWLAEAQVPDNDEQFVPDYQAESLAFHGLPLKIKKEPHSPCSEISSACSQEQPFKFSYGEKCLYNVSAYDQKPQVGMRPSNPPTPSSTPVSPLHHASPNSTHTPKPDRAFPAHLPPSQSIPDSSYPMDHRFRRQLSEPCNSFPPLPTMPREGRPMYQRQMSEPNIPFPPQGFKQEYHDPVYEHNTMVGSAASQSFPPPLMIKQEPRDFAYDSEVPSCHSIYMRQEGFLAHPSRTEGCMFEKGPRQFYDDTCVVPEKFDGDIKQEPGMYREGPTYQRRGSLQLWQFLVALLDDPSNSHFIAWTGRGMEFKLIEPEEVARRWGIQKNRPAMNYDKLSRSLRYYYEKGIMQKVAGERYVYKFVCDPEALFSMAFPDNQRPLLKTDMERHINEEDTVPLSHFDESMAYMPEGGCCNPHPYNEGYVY
# Chain of ELF1 (P32519 whole entry): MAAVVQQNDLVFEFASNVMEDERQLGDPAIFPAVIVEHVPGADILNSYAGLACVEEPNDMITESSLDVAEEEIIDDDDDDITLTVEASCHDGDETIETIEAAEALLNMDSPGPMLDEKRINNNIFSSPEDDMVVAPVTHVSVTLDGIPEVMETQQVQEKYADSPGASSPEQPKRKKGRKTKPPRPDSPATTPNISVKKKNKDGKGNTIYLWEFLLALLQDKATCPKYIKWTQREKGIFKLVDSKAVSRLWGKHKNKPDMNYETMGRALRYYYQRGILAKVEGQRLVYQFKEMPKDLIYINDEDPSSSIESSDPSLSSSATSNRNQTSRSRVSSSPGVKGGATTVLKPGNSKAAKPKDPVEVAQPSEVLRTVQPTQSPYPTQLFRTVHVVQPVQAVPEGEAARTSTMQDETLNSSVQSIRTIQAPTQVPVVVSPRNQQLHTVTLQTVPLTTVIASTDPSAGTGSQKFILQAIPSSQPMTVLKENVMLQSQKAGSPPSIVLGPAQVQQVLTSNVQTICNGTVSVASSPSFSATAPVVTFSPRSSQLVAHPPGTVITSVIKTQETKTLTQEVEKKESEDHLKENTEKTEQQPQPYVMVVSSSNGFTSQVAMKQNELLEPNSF
# Chain of ETV5 (P41161 whole entry): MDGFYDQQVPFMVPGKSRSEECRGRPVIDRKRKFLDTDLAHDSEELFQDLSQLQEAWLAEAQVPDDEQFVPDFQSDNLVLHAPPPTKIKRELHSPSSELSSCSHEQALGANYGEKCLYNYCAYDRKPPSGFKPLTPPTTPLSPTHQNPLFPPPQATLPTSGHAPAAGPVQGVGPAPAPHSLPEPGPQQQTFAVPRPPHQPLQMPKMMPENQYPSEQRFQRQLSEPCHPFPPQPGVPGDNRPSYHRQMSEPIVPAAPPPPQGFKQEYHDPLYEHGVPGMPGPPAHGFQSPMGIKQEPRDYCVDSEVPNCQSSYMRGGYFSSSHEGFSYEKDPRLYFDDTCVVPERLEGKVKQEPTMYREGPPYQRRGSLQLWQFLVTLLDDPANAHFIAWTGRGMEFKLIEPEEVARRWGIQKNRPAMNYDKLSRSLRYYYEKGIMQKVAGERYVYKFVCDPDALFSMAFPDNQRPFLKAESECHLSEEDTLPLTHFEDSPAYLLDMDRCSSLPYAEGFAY
# Chain of HSF1 (Q00613 whole entry): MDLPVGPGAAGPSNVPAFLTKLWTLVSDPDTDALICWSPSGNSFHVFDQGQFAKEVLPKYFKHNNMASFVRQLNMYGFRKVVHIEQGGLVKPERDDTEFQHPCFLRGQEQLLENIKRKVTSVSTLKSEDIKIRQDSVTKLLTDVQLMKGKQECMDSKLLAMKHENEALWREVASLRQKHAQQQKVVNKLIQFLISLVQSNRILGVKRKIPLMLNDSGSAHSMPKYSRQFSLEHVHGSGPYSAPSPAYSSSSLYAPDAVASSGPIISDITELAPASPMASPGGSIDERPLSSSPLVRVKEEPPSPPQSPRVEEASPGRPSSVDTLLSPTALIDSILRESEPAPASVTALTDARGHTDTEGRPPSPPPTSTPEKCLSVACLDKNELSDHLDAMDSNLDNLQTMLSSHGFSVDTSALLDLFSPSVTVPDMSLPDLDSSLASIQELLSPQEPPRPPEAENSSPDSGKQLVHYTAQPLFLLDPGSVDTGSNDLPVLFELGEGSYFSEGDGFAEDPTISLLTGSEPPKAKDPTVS
# Chain of ELF4 (Q99607 whole entry): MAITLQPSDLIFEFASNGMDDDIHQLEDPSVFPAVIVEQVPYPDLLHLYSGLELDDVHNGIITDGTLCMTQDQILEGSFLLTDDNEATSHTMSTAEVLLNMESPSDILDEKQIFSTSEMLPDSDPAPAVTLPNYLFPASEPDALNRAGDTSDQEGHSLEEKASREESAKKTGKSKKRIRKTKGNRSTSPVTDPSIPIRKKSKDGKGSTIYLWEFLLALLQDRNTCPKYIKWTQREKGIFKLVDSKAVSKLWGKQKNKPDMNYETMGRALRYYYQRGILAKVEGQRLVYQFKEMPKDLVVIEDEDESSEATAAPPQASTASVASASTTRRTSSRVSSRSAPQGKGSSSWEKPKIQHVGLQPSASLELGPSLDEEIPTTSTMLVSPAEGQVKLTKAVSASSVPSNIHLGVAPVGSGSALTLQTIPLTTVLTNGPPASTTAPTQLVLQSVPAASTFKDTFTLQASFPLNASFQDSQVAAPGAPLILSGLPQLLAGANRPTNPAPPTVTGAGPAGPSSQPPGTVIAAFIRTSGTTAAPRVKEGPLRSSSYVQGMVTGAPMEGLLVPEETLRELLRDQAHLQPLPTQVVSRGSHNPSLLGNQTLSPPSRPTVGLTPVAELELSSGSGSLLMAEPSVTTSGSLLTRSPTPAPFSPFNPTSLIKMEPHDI
# Chain of SPIB (Q01892 whole entry): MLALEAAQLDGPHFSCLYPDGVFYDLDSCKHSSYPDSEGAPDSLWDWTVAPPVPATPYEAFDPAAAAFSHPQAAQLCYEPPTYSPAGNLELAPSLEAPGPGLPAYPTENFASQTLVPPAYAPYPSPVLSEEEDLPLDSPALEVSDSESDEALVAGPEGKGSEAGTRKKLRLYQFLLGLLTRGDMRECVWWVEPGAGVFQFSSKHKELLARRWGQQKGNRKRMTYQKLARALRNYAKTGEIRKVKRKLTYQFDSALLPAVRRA
sequence,measurement,setting,value
GTTCAA,binding signal,[1],"1.07 fold enrichment (6-mer frequency, TF over GST control)"
same,binding signal,[2],"1.18 fold enrichment (6-mer frequency, TF over GST control)"
same,binding signal,[3],"1.17 fold enrichment (6-mer frequency, TF over GST control)"
same,binding signal,[4],"1.14 fold enrichment (6-mer frequency, TF over GST control)"
same,binding signal,[5],"1.16 fold enrichment (6-mer frequency, TF over GST control)"
same,binding signal,[6],"1.18 fold enrichment (6-mer frequency, TF over GST control)"
same,binding signal,[7],"1.19 fold enrichment (6-mer frequency, TF over GST control)"
same,binding signal,[8],"1.19 fold enrichment (6-mer frequency, TF over GST control)"
same,binding signal,[9],"1.13 fold enrichment (6-mer frequency, TF over GST control)"
same,binding signal,[10],"1.08 fold enrichment (6-mer frequency, TF over GST control)"
same,binding signal,[11],"1.14 fold enrichment (6-mer frequency, TF over GST control)"
same,binding signal,[12],"1.03 fold enrichment (6-mer frequency, TF over GST control)"
same,binding signal,[13],"1.15 fold enrichment (6-mer frequency, TF over GST control)"
same,binding signal,[14],"1.15 fold enrichment (6-mer frequency, TF over GST control)"
same,binding signal,[15],"1.16 fold enrichment (6-mer frequency, TF over GST control)"
same,binding signal,[16],"1.05 fold enrichment (6-mer frequency, TF over GST control)"
same,binding signal,[17],"1.22 fold enrichment (6-mer frequency, TF over GST control)"
same,binding signal,[18],"1.23 fold enrichment (6-mer frequency, TF over GST control)"
